Reference: PubChem BioAssay (NCATS)
Inconclusive results are not listed. The source made the active and inactive calls. Calls come from the whole dose curve; as a rule, active = well fitted curve in the direction sought with a large enough effect; inconclusive = small, poorly fitted or top-dose-only effect, or another doubt; inactive = no such curve, though single readings can be large; an effect the other way counts as inactive or inconclusive. Where a SMILES comes first, the peptide text is derived from it. The star is where a group is joined. Cbz = O=C(OCc1ccccc1)*; CH2F = FC*

What was measured:
[1] = target: Calcium and integrin-binding protein 1 (Homo sapiens) (UniProt Q99828); assay: Primary qHTS for Identification of Calcium Integrin Binding Protein 1 (CIB1) Competitor (AID 1508620);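 note: GST tagged CIB1 binding a fluorescein labelled alphaIIb integrin peptide tracer; top concentration of the series differs between compounds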
Summary of the method: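 CIB1-GST (1 uM final) and compound incubated 15 min at room temperature before adding FITC-alphaIIb peptide tracer (100 nM final). Competition for binding read by fluorescence polarization (ex 480, em 540) after another 15 min at room temperature.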

[2] = Primary qHTS for inhibitors of nuclear receptor binding SET domain protein 2 (NSD2) in an isogenic RCH-ACV NSD2 p.E1099K mutant (9B) (AID 1645876); note: nearly all actives have a fitted effect of over 70% in size
[3] = Primary qHTS for inhibitors of nuclear receptor binding SET domain protein 2 (NSD2) in an RCH-ACV wild type WT cells (2C) (AID 1645877); note: nearly all actives have a fitted effect of over 70% in size
% is set by controls: 0 for no effect and ±100 for the full control effect.

Calcium and integrin-binding protein 1 (Homo sapiens), sequence (Q99828 whole entry, looked up): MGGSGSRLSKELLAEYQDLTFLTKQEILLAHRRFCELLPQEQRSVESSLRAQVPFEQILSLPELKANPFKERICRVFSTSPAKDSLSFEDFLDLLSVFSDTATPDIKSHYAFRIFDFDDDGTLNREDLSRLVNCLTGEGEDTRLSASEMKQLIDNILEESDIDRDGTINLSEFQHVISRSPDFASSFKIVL

C/C1=C\CC(C)(C)/C=C/C/C(C(=O)O)=C/CC1
inactive: Potency [1] | Potency [2] | Potency [3]

CC(O)C(O)/C=C/C=C/C(=O)O[C@@H]1C=C(C(=O)O)[C@](O)(CO)[C@@]2(C)CCCC(C)(C)[C@H]12 (stereo partly drawn)
inactive: Potency [1] | Potency [2] | Potency [3]

CC(C)=C1CC2[C@](C)(CC[C@@H](OC(=O)C3(C)OC3C)[C@@]2(C)O)CC1=O (stereo partly drawn)
inactive: Potency [1] | Potency [2] | Potency [3]

C=CC1(C)CC2CCC3C(C)(C(=O)O)CCCC3(C)C2=CC1=O (stereo not drawn)
inactive: Potency [1] | Potency [2] | Potency [3]

COC(=O)CC[C@H](NC(=O)[C@H](CC(C)C)NC(=O)OCc1ccccc1)C(=O)N[C@@H](Cc1cnc[nH]1)C(=O)N[C@@H](CC(=O)OC)C(=O)CF (Cbz-LE(OMe)HD(OMe)-CH2F)
inactive: Potency [1] | activity change, negative = viability loss [2] -7.97% [at 9.23 µM] | activity change, negative = cell killing [3] -7.81% [at 9.23 µM]

CC(=O)O[C@@H]1C(=O)C(C)=C(CCC(C)CC(=O)O)[C@@]2(C)CCCC(C)(C)C12 (stereo partly drawn)
inactive: Potency [1] | Potency [2] | Potency [3]
